Measured values from PubChem BioAssay (NCATS).
Where “and” joins values, the source holds several entries; their conditions need not be identical. Equal values may be shown once. Results filed as inconclusive are left out. A call without a number means that no potency is given here. A number with no mark means an inactive call. Calls of active or inactive are those of the source. Unless noted, calls come from the whole dose curve; as a rule, active = well fitted curve in the direction sought with a large enough effect; inconclusive = small, poorly fitted or top-dose-only effect, or another doubt; inactive = no such curve, though single readings can be large; an effect the other way counts as inactive or inconclusive.

Key:
[1] = Primary qHTS for inhibitors of La Crosse Virus (LACV) - induced cell death in SH-SY5Y cells (AID 1508616); note: potency is the fitted concentration of half-maximal effect;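 for activity change: top concentration of the series differs between compounds; higher means more rescue of cells from virus-induced death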
In short: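 Cytopathicity rescue screen: compounds pinned onto SH-SY5Y cells, which are then infected with LACV (MOI 0.01) and held 6 days at 37C. Percent activity is scaled between infected DMSO control and uninfected DMSO control.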

[2] = molecular target: Calcium and integrin-binding protein 1 (Homo sapiens) (UniProt Q99828); assay: Validation qHTS for Identification of Calcium Integrin Binding protein 1 (CIB1) Competitor (AID 1508618)
Chain of Calcium and integrin-binding protein 1 (Homo sapiens) (Q99828 whole entry, looked up): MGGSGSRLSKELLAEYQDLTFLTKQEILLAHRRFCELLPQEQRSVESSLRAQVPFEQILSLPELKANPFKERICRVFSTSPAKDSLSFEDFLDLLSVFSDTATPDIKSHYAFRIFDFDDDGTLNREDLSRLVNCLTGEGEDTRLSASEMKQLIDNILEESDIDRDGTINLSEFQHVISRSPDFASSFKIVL
In short: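 Fluorescence polarization with 1 uM CIB1-GST and 100 nM FITC-alphaIIb peptide in HEPES pH 7.4, NaCl, 5 mM CaCl2, Tween20. Compounds at up to 114 uM final, preincubated with protein 15 min; read after 15 min more at RT.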

[3] = molecular target: Calcium and integrin-binding protein 1 (Homo sapiens) (UniProt Q99828); assay: Primary qHTS for Identification of Calcium Integrin Binding Protein 1 (CIB1) Competitor (AID 1508620);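 note: GST tagged CIB1 binding a fluorescein labelled alphaIIb integrin peptide tracer; top concentration of the series differs between compounds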
In short: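 CIB1-GST (1 uM final) and compound incubated 15 min at room temperature before adding FITC-alphaIIb peptide tracer (100 nM final). Competition for binding read by fluorescence polarization (ex 480, em 540) after another 15 min at room temperature.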

[4] = Primary qHTS for small molecule stabilizers of the endoplasmic reticulum resident proteome: Secreted ER Calcium Modulated Protein (SERCaMP) assay (AID 1508630)
In short: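 The SH-SY5Y reporter protocol was run at 3 concentrations up to 38.3 uM (primary) or 11 concentrations (follow-up): 16 h compound, 100 nM thapsigargin for 4 h, then extracellular luciferase luminescence.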

[5] = A High-Content qHTS Against Drug Library for the Identification of Small Molecules that Inhibit DYT1 Early Onset Primary Dystonia-Associated Cell Pathology (AID 1645839; calls by dose curve; note: series mostly up to about 46 µM)
In short: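 High-content imaging quantified EGFP-TorsinA mislocalization in HEK293-derived cells inducibly expressing DYT1 mutant torsinA, after 48 h exposure to compound given together with tetracycline induction. Cell count served as a toxicity channel alongside %pathology.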

[6] = molecular target: Cytochrome P450 2C9 (Homo sapiens) (UniProt P11712); assay: Cytochrome P450 family 2 subfamily C member 9 (CYP2C9) small molecule antagonists: luciferase biochemical (cell-free) qHTS assay (AID 1645842; active = well fitted curve in the direction sought with a large enough effect in the repeat runs; an effect the other way counts as inactive or inconclusive; note: nearly all actives have a fitted effect of over 55% in size; note: potency is the fitted concentration of half-maximal effect; for activity change, negative = inhibition: series mostly up to about 57 µM)
Chain of Cytochrome P450 2C9 (Homo sapiens) (P11712 whole entry, looked up): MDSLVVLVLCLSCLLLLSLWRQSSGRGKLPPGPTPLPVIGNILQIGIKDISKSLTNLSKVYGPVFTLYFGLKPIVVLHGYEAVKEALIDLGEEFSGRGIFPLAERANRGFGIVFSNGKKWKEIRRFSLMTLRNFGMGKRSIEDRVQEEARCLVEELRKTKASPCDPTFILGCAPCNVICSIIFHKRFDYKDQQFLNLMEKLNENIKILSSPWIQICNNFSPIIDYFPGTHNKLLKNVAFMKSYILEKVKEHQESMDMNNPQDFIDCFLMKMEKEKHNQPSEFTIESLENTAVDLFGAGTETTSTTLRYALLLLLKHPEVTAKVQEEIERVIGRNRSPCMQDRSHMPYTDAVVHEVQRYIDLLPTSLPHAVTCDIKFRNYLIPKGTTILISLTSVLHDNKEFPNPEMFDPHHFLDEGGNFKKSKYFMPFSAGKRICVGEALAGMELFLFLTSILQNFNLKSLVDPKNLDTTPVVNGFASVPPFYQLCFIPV
In short: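 P450-Glo CYP2C9 system: proluciferin substrate with enzyme in mix containing 0.4% BSA, 10 min at room temperature, then NADPH regeneration solution added and incubated 1 h at 37C. Detection reagent stopped reaction; luminescence read after 20 min as RLU.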

[7] = molecular target: Papain (Carica papaya) (UniProt P00784); assay: Primary qHTS assay for inhibitors of the protease papain (AID 1645873);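 note: papain turnover of Z-FR-AMC read as the AMC fluorescence gain over 10 min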; note: potency is the fitted concentration of half-maximal effect; for activity change, negative = inhibition: series mostly up to about 50 µM
Chain of Papain (Carica papaya) (P00784 whole entry, looked up, the tested form may be a part): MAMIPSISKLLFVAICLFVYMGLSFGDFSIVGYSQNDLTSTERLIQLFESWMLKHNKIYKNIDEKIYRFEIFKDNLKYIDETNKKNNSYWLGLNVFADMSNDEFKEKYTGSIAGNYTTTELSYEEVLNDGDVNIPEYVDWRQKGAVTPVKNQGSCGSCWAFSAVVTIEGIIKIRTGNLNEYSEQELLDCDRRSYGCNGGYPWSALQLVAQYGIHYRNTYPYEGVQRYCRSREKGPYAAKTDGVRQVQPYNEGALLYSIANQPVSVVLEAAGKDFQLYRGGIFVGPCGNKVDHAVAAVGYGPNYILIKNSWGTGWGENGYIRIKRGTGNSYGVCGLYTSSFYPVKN

[8] = Primary qHTS for inhibitors of nuclear receptor binding SET domain protein 2 (NSD2) in an isogenic RCH-ACV NSD2 p.E1099K mutant (9B) (AID 1645876); note: nearly all actives have a fitted effect of over 70% in size; note: potency is the fitted concentration of half-maximal effect
[9] = Primary qHTS for inhibitors of nuclear receptor binding SET domain protein 2 (NSD2) in an RCH-ACV wild type WT cells (2C) (AID 1645877); note: nearly all actives have a fitted effect of over 70% in size; note: potency is the fitted concentration of half-maximal effect
[10] = molecular target: Cytochrome P450 2D6 (Homo sapiens) (UniProt P10635); assay: Cytochrome P450 family 2 subfamily D member 6 (CYP2D6) small molecule antagonists: luciferase biochemical (cell-free) qHTS assay (AID 1645840; active = well fitted curve in the direction sought with a large enough effect in the repeat runs; an effect the other way counts as inactive or inconclusive; note: nearly all actives have a fitted effect of over 55% in size; note: potency is the fitted concentration of half-maximal effect; for activity change, negative = inhibition: series mostly up to about 57 µM)
Chain of Cytochrome P450 2D6 (Homo sapiens) (P10635 whole entry, looked up): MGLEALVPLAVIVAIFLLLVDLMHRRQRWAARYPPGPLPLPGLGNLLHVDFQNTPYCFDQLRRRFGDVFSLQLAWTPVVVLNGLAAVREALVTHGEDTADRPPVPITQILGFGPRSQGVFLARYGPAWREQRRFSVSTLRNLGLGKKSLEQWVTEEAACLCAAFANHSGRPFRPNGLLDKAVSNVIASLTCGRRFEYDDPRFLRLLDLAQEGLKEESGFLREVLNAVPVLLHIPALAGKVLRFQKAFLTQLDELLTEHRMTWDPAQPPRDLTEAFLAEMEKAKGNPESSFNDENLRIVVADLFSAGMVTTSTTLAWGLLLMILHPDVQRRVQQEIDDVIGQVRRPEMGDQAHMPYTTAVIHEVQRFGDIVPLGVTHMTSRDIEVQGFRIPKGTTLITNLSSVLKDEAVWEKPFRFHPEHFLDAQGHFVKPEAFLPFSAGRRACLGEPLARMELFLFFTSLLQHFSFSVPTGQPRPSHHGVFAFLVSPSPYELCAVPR
In short: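 P450-Glo CYP2D6 system: proluciferin substrate converted by enzyme to luciferin, read by luminescence proportional to activity. Enzyme-substrate mix with compound 10 min at room temperature, then NADPH regeneration 1 h before detection reagent.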

[11] = molecular target: Cytochrome P450 3A4 (Homo sapiens) (UniProt P08684); assay: Cytochrome P450 family 3 subfamily A member 4 (CYP3A4) small molecule antagonists: luciferase qHTS assay (AID 1645841; active = well fitted curve in the direction sought with a large enough effect in the repeat runs; an effect the other way counts as inactive or inconclusive; note: nearly all actives have a fitted effect of over 45% in size)
Chain of Cytochrome P450 3A4 (Homo sapiens) (P08684 whole entry, looked up): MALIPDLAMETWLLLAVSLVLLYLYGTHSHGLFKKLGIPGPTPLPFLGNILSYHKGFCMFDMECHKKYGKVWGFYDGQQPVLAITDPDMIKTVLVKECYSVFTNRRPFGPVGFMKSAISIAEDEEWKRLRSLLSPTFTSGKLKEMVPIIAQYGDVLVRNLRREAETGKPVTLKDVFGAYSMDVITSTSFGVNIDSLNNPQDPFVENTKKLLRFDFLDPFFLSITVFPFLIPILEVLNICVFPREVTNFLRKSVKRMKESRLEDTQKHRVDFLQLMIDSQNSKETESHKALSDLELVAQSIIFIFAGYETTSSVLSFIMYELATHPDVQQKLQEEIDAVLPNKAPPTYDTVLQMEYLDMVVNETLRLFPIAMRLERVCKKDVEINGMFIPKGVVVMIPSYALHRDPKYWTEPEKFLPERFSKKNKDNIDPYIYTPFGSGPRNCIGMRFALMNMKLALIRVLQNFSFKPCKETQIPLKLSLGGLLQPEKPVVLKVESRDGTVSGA
In short: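 Luminescent CYP3A4 activity readout: compounds plus enzyme-substrate mix 10 min at room temperature, reaction started with NADPH regenerating system for 1 h, stopped with detection reagent, read after 20 min. Ketoconazole served as control.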

SMILES | Potency [1] | outcome [2] | Potency [3] | Potency [4] | Potency [5] | Potency [6] | Potency [7] | Potency [8] | Potency [9] | % pathology change, negative = correction [5] | activity change, negative = inhibition [10] | activity change, negative = inhibition [6] | outcome [8] | activity change, negative = cell killing [9] | Potency [10] | outcome [11]
CCN(CC)CCNC(=O)c1ccc(NC(C)=O)cc1 | inactive | inactive | inactive | inactive | inactive | inactive | inactive | inactive | inactive |  |  |  |  |  |  | 
NCCCNCCSP(=O)(O)O | inactive | inactive | inactive | inactive |  |  | inactive |  |  | 18.3% [at 9.22 µM] | -0.206% [at 11.5 µM] | 13.8% [at 11.5 µM] | inactive [at 9.23 µM] | 5.49% [at 9.23 µM] |  | 
Nc1c2c(nc3ccccc13)CCCC2O (stereo unspecified) | inactive | inactive | inactive | inactive | inactive | inactive | inactive | inactive | inactive |  |  |  |  |  | 15.5 µM (active) | 
CCN(Cc1ccncc1)C(=O)C(CO)c1ccccc1 (stereo unspecified) | inactive | inactive | inactive | inactive | inactive |  | inactive | inactive | inactive |  |  |  |  |  | inactive | 
Cc1scc2c1N(C(=O)CN1CCN(C)CC1)c1ccccc1NC2=O | inactive | inactive | inactive | inactive | inactive | inactive | inactive | inactive | inactive |  |  |  |  |  | inactive | 
CC(C(=O)O)c1ccc(CC2CCCC2=O)cc1 (stereo unspecified) | inactive | inactive | inactive |  | inactive | inactive | inactive | inactive |  |  |  |  |  |  | inactive | inactive
CCCCNC(=O)NS(=O)(=O)c1ccc(C)cc1 | inactive | inactive | inactive | inactive | inactive |  | inactive | inactive |  |  |  |  |  |  | inactive | 
Cc1nc2c([nH]1)c(=O)n(C)c(=O)n2Cc1ccco1 | inactive | inactive | inactive | inactive | inactive | inactive | inactive |  | inactive |  |  |  |  |  |  | 
CC(C)NNC(=O)c1ccncc1 | inactive | inactive | inactive | inactive | inactive | inactive | inactive | inactive | inactive |  |  |  |  |  | inactive | 
Nc1nc(N)c2nc(-c3ccccc3)c(N)nc2n1 | inactive | inactive | inactive | inactive | inactive |  | 1.12 µM (active) | 7.5 µM (active) |  |  |  |  |  |  |  | 
CN(C)CCN(Cc1cccs1)c1ccccn1 | inactive | inactive | inactive | inactive | inactive | inactive | inactive | inactive |  |  |  |  |  |  |  | 
CN=C(NC#N)NCCSCc1nc[nH]c1C | inactive | inactive | inactive | inactive | inactive | 13.8 µM (active) | inactive | inactive | inactive |  |  |  |  |  |  | 
N[C@@H](COP(=O)(O)O)C(=O)O | inactive | inactive | inactive |  | inactive | inactive | inactive | inactive | inactive |  |  |  |  |  | inactive | inactive
C[C@@H](O)[C@H]1C(=O)N2C(C(=O)O)=C(SCCN=CN)C[C@H]12 | inactive | inactive | inactive | inactive | inactive |  | inactive | inactive |  |  |  |  |  |  | inactive | 
COCC(=O)O[C@]1(CCN(C)CCCc2nc3ccccc3[nH]2)CCc2cc(F)ccc2[C@@H]1C(C)C | inactive | inactive | inactive | inactive |  | inactive |  | 10.6 µM (active) |  |  |  |  |  |  | 0.049 µM (active) | 
C=CCc1ccccc1OCC(O)CNC(C)C (stereo unspecified) | inactive | inactive | inactive | inactive | inactive | inactive | inactive | inactive | inactive |  |  |  |  |  | 6.92 µM (active) and 8.49 µM (active) | 
CC(C)(C)c1ccc(C(=O)CCCN2CCC(OC(c3ccccc3)c3ccccc3)CC2)cc1 | inactive | inactive | inactive | inactive |  |  | inactive | 11.9 µM (active) |  |  |  |  |  |  |  | 
COc1ccc(CN(CCN(C)C)c2ccccn2)cc1 | inactive | inactive | inactive | inactive | inactive | inactive | inactive | inactive | inactive |  |  |  |  |  | 195 nM (active) and 213 nM (active) | 
COc1ccc(CCN(C)CCCC(C#N)(c2cc(OC)c(OC)c(OC)c2)C(C)C)cc1OC (stereo unspecified) | inactive | inactive | inactive | inactive | inactive |  | inactive |  | 15 µM (active) |  |  |  |  |  |  | 
CC(N=C(NC#N)Nc1ccncc1)C(C)(C)C (stereo unspecified) | inactive | inactive | inactive | inactive | inactive | 3.89 µM (active) | inactive | inactive | inactive |  |  |  |  |  | 21.9 µM (active) | 
Cc1nc2ccccn2c(=O)c1CCN1CCC(C(=O)c2ccc(F)cc2)CC1 | inactive | inactive | inactive | inactive | inactive | inactive |  | inactive |  |  |  |  |  |  | 2.19 µM (active) | 
Nc1ncn([C@@H]2O[C@H](CO)[C@@H](O)[C@H]2O)c(=O)n1 | 1.12 µM (active) | inactive | inactive | inactive |  | inactive | inactive | 10.5 µM (active) | 9.34 µM (active) |  |  |  |  |  | inactive | inactive
O=C(O)CP(=O)(O)O | inactive | inactive | inactive |  | inactive | inactive | inactive | inactive |  |  |  |  |  |  | inactive | 
